PubChem BioAssay (NCI)
The panel holds about 83,000 compounds, 20% with a hit somewhere; the sample as a whole holds those more often.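 96-well plates, one dose, 48 hours. Percent growth reported; active if below 10.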 Unmarked numbers belong to inactive results. Calls of active or inactive are those of the source.

Key:
Assay in all cases: NCI-60 one-dose screen, 48 h (100 = growth as untreated, 0 = no growth, -100 = all killed)
Conditions in all cases: 10 µM unless noted
[1] = system: SN12C renal
[2] = system: UO-31 renal
[3] = system: TK-10 renal
[4] = system: ACHN renal
[5] = system: CAKI-1 renal
[6] = system: A498 renal
[7] = system: CCRF-CEM leukemia
[8] = system: MOLT-4 leukemia
[9] = system: SR leukemia

COc1cc(C#N)cc2[nH]c(=O)oc12
growth [1]: 115%
growth [2]: 85.6%
growth [3]: 103%
growth [4]: 99.7%
growth [5]: 91.8%
growth [6]: 82.5%
growth [7]: 109%
growth [8]: 123%
growth [9]: 120%

COc1ccc(CCN2C(=O)CCSC2=S)cc1
growth [1]: 46.4%
growth [2]: 59.9%
growth [3]: 39.1%
growth [4]: 42.3%
growth [5]: 44.8%
growth [6]: 82.9%
growth [7]: 30%
growth [8]: 64.1%
growth [9]: 18.1%

O=C(NCCCN1CCC(N2CCCCC2)CC1)C1=Cc2cc(Br)ccc2OC1
growth [1]: 57.7%
growth [2]: 21.8%
growth [3]: 60%
growth [4]: 37.7%
growth [5]: 54.5%
growth [6]: 52.7%
growth [7]: 27.4%
growth [8]: 11.9%
growth [9]: 11.4%

COc1ccccc1N1C(=N)S/C(=C\c2ccc(OCc3ccccc3F)cc2)C1=O
growth [1]: 80.7%
growth [2]: 59.2%
growth [3]: 104%
growth [4]: 69.6%
growth [5]: 81.6%
growth [6]: 82%
growth [7]: 65.8%
growth [8]: 53%
growth [9]: 73.4%

COc1ccc(CN2CCCC(C(=O)c3ccc(C(F)(F)F)cc3)C2)c(O)c1 (stereo not given)
growth [1]: 31.8%
growth [2]: 26.4%
growth [3]: 34.6%
growth [4]: 38%
growth [5]: 32.6%
growth [6]: 15.2%
growth [7]: 8.95% (active)
growth [8]: 13.6%
growth [9]: 3.77% (active)

CCOC(=O)c1ccc2[nH]c(-c3ccccc3)cc(=O)c2c1
growth [1]: 98.2%
growth [2]: 97.1%
growth [3]: 112%
growth [4]: 97.5%
growth [5]: 98.5%
growth [6]: 94.4%
growth [7]: 89.7%
growth [8]: 94%
growth [9]: 96%

CC(=O)n1cc(-c2c[nH]c3ccccc23)c(-c2ccc(Cl)cc2)n1
growth [1]: 99.8%
growth [2]: 60.5%
growth [3]: 94.9%
growth [4]: 78.5%
growth [5]: 61.2%
growth [6]: 71.6%
growth [7]: 82.2%
growth [8]: 88.2%
growth [9]: 92.9%

O=c1c2cc(F)ccc2sc2c(Nc3ccncc3)nc3ccccc3c12
growth [1]: 90%
growth [2]: -83.3% (active)
growth [3]: 78.6%
growth [4]: 28.5%
growth [5]: 82.5%
growth [6]: 63.9%
growth [7]: -27.4% (active)
growth [8]: -36.9% (active)
growth [9]: -4.43% (active)

CCOC(=O)CSc1c(-c2ccccc2)c2cc(Cl)ccc2[nH]c1=O
growth [1]: 102%
growth [2]: 86.2%
growth [3]: 107%
growth [4]: 97.6%
growth [5]: 92%
growth [6]: 101%
growth [7]: 95.7%
growth [8]: 88.3%
growth [9]: 75.8%

O=C(Nc1ccc(C23CC4CC(CC(c5ccccc5)(C4)C2)C3)cc1)c1cccs1
growth [1]: 66.7%
growth [2]: 66.5%
growth [3]: 76.9%
growth [4]: 76.9%
growth [5]: 77.6%
growth [6]: 65.4%
growth [7]: 56.8%
growth [8]: 57.7%
growth [9]: 38.7%

CCOC(=O)c1c(Cl)c2c(n1Cc1ccccc1)-c1oncc1CCC2
growth [1]: 63.9%
growth [2]: 72.4%
growth [3]: 98.9%
growth [4]: 65.8%
growth [5]: 59.5%
growth [6]: 56.9%
growth [7]: 59.7%
growth [8]: 52.6%
growth [9]: 0.79% (active)

Nc1nc(Nc2cccc(F)c2)nc2ccccc12
growth [1]: 34.2%
growth [2]: 23.7%
growth [3]: 29.9%
growth [4]: 44.8%
growth [5]: 38.3%
growth [6]: 43.9%
growth [7]: 26.2%
growth [8]: 39.5%
growth [9]: 13.2%

COC(=O)c1cc2c(n1Cc1ccccc1)-c1oncc1CCC2
growth [1]: 73.2%
growth [2]: 79.9%
growth [3]: 102%
growth [4]: 79.8%
growth [5]: 78.7%
growth [6]: 53.8%
growth [7]: 61.7%
growth [8]: 61.7%
growth [9]: 12.2%

Cc1nn(-c2nc3ccccc3[nH]2)c2c1C(c1ccc(OCC(N)=O)cc1)CC(=O)N2 (stereo not given)
growth [1]: 101%
growth [2]: 81.9%
growth [3]: 114%
growth [4]: 102%
growth [5]: 89.5%
growth [6]: 79.1%
growth [7]: 22.5%
growth [8]: -20.1% (active)
growth [9]: 117%

Cc1ccc2cc3c(N)c4c(C)ccc(C)c4nc3nc2c1
growth [1]: 63.9%
growth [2]: 10.4%
growth [3]: 66.6%
growth [4]: 60.8%
growth [5]: 7.98% (active)
growth [6]: 41.9%
growth [7]: 39.6%
growth [8]: 44.8%
growth [9]: -9.96% (active)

CCCC(c1nnnn1C1CCCCC1)N1CCN(C(=O)c2ccco2)CC1 (stereo not given)
growth [1]: 73.6%
growth [2]: 82.3%
growth [3]: 86.7%
growth [4]: 84.6%
growth [5]: 66.4%
growth [6]: 44.1%
growth [7]: 24.1%
growth [8]: 26.9%
growth [9]: 6.95% (active)

N#C/C(=C1\SC(=O)CN1c1ccccc1)c1nc2ccccc2s1
growth [1]: 91%
growth [2]: 53.2%
growth [3]: 135%
growth [4]: 93.6%
growth [5]: 89.9%
growth [6]: 82.4%
growth [7]: 84.4%
growth [8]: 84.2%
growth [9]: 76.4%

COc1ccc(-c2nsc3c2NC(=O)CC3c2ccsc2)cc1 (stereo not given)
growth [1]: 41.9%
growth [2]: 45%
growth [3]: 53.2%
growth [4]: 41.9%
growth [5]: 27.6%
growth [6]: 0.156% (active)
growth [7]: -7.06% (active)
growth [8]: 17.5%
growth [9]: 19.2%

CCN(CC)CCCNc1ccnc2cc3ccccc3cc12
growth [1]: 87.6%
growth [2]: 106%
growth [3]: 83.8%
growth [4]: 70.7%
growth [5]: 75.3%
growth [6]: 94%
growth [7]: 91.1%
growth [8]: 87.3%
growth [9]: 77.5%

c1ccc(-c2ccc(-c3nc4ccccc4[nH]3)cc2)cc1
growth [1]: 92.9%
growth [2]: 67.4%
growth [3]: 84.7%
growth [4]: 90.7%
growth [5]: 93.6%
growth [6]: 88.6%
growth [7]: 38.4%
growth [8]: 56.9%
growth [9]: 58.8%

COc1c2ccoc2c(/C=C/C=O)c2oc(-c3ccccc3)cc(=O)c12
growth [1]: 38.7%
growth [2]: 60.1%
growth [3]: 93.8%
growth [4]: 91.5%
growth [5]: 93.1%
growth [6]: 72.4%
growth [7]: 0.373% (active)
growth [8]: 10.4%
growth [9]: 5.33% (active)

CCOc1ccc2c(c1)CN(Cc1ccc(Cl)cc1)CO2
growth [1]: 67.7%
growth [2]: 40.5%
growth [3]: 20.1%
growth [4]: 33.2%
growth [5]: 54.2%
growth [6]: 39.5%
growth [7]: 78.1%
growth [8]: 83.2%
growth [9]: 41.5%

Oc1c(C(Nc2ccccn2)c2cccc(Oc3ccccc3)c2)ccc2cccnc12 (stereo not given)
growth [1]: -89.4% (active)
growth [2]: -90.4% (active)
growth [3]: -90.9% (active)
growth [4]: -88.8% (active)
growth [5]: -90.3% (active)
growth [6]: -61% (active)
growth [7]: -59% (active)
growth [8]: -70.1% (active)
growth [9]: -49.7% (active)

CN(C)c1ccc(N=Cc2ccc(N3CCOCC3)cc2)cc1
growth [1]: 79%
growth [2]: 71.4%
growth [3]: 116%
growth [4]: 88.8%
growth [5]: 86.6%
growth [6]: 91.7%
growth [7]: 58.8%
growth [8]: 65.2%
growth [9]: 75.6%

CCc1ccc(CNCC(O)c2ccccc2)cc1 (stereo not given)
growth [1]: 76.4%
growth [2]: 34.6%
growth [3]: 80.7%
growth [4]: 72.2%
growth [5]: 66.4%
growth [6]: 67.8%
growth [7]: 28.7%
growth [8]: 19.2%
growth [9]: 3.88% (active)

CCCCCCC(O)(c1ccc(F)cc1)C(CN1CCOCC1)c1ccccc1 (stereo not given)
growth [1]: 35.3%
growth [2]: 19.4%
growth [3]: 34.2%
growth [4]: 23.7%
growth [5]: 33.1%
growth [6]: 50%
growth [7]: 18.1%
growth [8]: 17.7%
growth [9]: 23.2%

Oc1ccc(-c2nc(-c3ccc4oc5ccc(-c6[nH]c(-c7ccc(O)cc7)nc6-c6ccccc6)cc5c4c3)c(-c3ccccc3)[nH]2)cc1
growth [1]: 39.3%
growth [2]: 39.2%
growth [3]: 80.3%
growth [4]: 73.5%
growth [5]: 69.5%
growth [6]: 77.5%
growth [7]: 43.9%
growth [8]: 57.1%
growth [9]: 43.1%

CCOC(=O)C1=C(C)N=c2s/c(=C\c3cc(Cl)ccc3O)c(=O)n2C1c1ccc(OC)cc1 (stereo not given)
growth [1]: 93.8%
growth [2]: 58.8%
growth [3]: 94.1%
growth [4]: 99.4%
growth [5]: 96.5%
growth [6]: 76.1%
growth [7]: 85.3%
growth [8]: 96.4%
growth [9]: 86%

COC(=O)[C@@H]1CCCN1C(=O)[C@H]1CCCN1C(=O)[C@@H](Cc1c[nH]c2ccccc12)NC(=S)Nc1cc(C(F)(F)F)cc(C(F)(F)F)c1
growth [1]: 44.4%
growth [2]: 28.3%
growth [3]: 78.7%
growth [4]: 37.2%
growth [5]: 22%
growth [6]: 57.7%
growth [7]: 36.3%
growth [8]: 16.3%
growth [9]: 5.25% (active)

CC(C)CCNCC(O)Cn1c2ccccc2c2ccccc21 (stereo not given)
growth [1]: 19.4%
growth [2]: -14.4% (active)
growth [3]: 33.1%
growth [4]: 2.8% (active)
growth [5]: -0.189% (active)
growth [6]: 3.02% (active)
growth [7]: 13%
growth [8]: 2.44% (active)
growth [9]: 3.35% (active)
